Laboratory results reported in PubChem BioAssay (EPA / NIEHS).
Activity calls are given as the source filed them. The calls were made as follows: active = hit-call score of the fitted dose curve at least 0.9, where 1 is the maximum; inactive = score below 0.9.

Columns and labels:
Details in all cases: mRNA level, 48 h; actives raise or lower the signal
[1] = read-out: Potassium channel subfamily K member 1 (KCNK1), KCNK1 (gene 3775); assay: LTEA_HepaRG_KCNK1: Life Technologies and Expression Analysis (LTEA) Assay for Potassium channel subfamily K member 1 (KCNK1) using HepaRG (AID 2283511)
Outline: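 Differentiated HepaRG cells, 48 h exposure in serum-free induction medium with 0.5% DMSO; 8 concentrations, half-log from 100 uM, duplicate. KCNK1 mRNA by qRT-PCR, normalized to ACTB, GAPDH, POLR2A; bidirectional fit vs DMSO.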

[2] = read-out: JUN Transcription Factor, JUN (gene 3725); assay: LTEA_HepaRG_JUN: Life Technologies and Expression Analysis (LTEA) Assay for JUN Transcription Factor using HepaRG (AID 2283513)
Outline: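 Cells plated 48 h, medium switched to serum-free induction medium, then dosed 48 h (100 uM top, half-log dilutions, 0.5% DMSO). RNA isolated; JUN measured by qRT-PCR against three housekeeping genes; gain or loss fitted relative to DMSO.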

[3] = read-out: Lipase C (LIPC), LIPC (gene 3990); assay: LTEA_HepaRG_LIPC: Life Technologies and Expression Analysis (LTEA) Assay for Lipase C (LIPC) using HepaRG (AID 2283514)
Outline: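 HepaRG cells, 48 h after plating, treated in duplicate for 48 h in serum-free induction medium over 8 half-log concentrations from 100 uM, 0.5% DMSO. LIPC mRNA by TaqMan qRT-PCR normalized to ACTB/GAPDH/POLR2A; bidirectional fit versus DMSO.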

[4] = read-out: Lipoprotein lipase (LPL), LPL (gene 4023); assay: LTEA_HepaRG_LPL: Life Technologies and Expression Analysis (LTEA) Assay for Lipoprotein lipase (LPL) using HepaRG (AID 2283515)
Outline: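 Differentiated HepaRG cells, plated 48 h, then exposed 48 h in serum-free induction medium to 8 concentrations (top 100 uM, half-log steps) in 0.5% DMSO, duplicate. LPL mRNA measured by qRT-PCR, normalized to ACTB, GAPDH and POLR2A.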

[5] = read-out: MicroRNA 122 (MIR122), gene 406906; assay: LTEA_HepaRG_MIR122: Life Technologies and Expression Analysis (LTEA) Assay for MicroRNA 122 (MIR122) using HepaRG (AID 2283516); also: the transcript read is the microRNA miR-122
Outline: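 HepaRG plated 48 h, switched to serum-free induction medium, then treated in duplicate for 48 h (100 uM top, half-log steps, 0.5% DMSO vehicle). RNA isolated, qRT-PCR performed, concentration-response fitted both directions relative to DMSO.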

[6] = read-out: matrix metalloproteinase-10 (MMP10), MMP10 (gene 4319); assay: LTEA_HepaRG_MMP10: Life Technologies and Expression Analysis (LTEA) Assay for matrix metalloproteinase-10 (MMP10) using HepaRG (AID 2283517)
Outline: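 Differentiated HepaRG cells in serum-free induction medium exposed 48 h in duplicate to 8-point half-log series up to 100 uM in 0.5% DMSO. mRNA quantified by qRT-PCR, normalised to ACTB, GAPDH, POLR2A; bidirectional fit versus DMSO.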

MYC, MYC (gene 4609) = assay: LTEA_HepaRG_MYC: Life Technologies and Expression Analysis (LTEA) Assay for MYC using HepaRG (AID 2283518)
Outline: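 Differentiated human HepaRG cells, plated 48 h then switched to serum-free induction medium, were exposed in duplicate for 48 h to 8-point half-log series up to 100 uM in 0.5% DMSO. MYC mRNA measured by qRT-PCR, normalized to ACTB/GAPDH/POLR2A.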

[7] = read-out: matrix metalloproteinase-3 (MMP3), MMP3 (gene 4314); assay: LTEA_HepaRG_MMP3: Life Technologies and Expression Analysis (LTEA) Assay for matrix metalloproteinase-3 (MMP3) using HepaRG (AID 2283519)
Outline: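 HepaRG cells (~100,000/well) in serum-free induction medium were dosed in duplicate for 48 h with an 8-point half-log series from 100 uM, 0.5% DMSO. MMP3 mRNA was quantified by Fluidigm TaqMan qRT-PCR, normalized to three housekeeping genes.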

[8] = read-out: Paternally Expressed 10 (PEG10), PEG10 (gene 23089); assay: LTEA_HepaRG_PEG10: Life Technologies and Expression Analysis (LTEA) Assay for Paternally Expressed 10 (PEG10) using HepaRG (AID 2283520)
Outline: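 HepaRG, 48 h post-plating → serum-free induction medium → 48 h chemical exposure (duplicate, 8-pt, max 100 uM, half-log, 0.5% DMSO) → lysis in RLT → TaqMan qRT-PCR for PEG10, ACTB/GAPDH/POLR2A normalisation.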

[9] = read-out: Nuclear factor NF-kappa-B p105 subunit (Homo sapiens) (UniProt P19838); assay: LTEA_HepaRG_NFKB1: Life Technologies and Expression Analysis (LTEA) Assay for Nuclear Factor Kappa B Subunit 1 (NFKB1) using HepaRG (AID 2283521);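 also: TaqMan qRT-PCR transcript normalised to ACTB GAPDH and POLR2A housekeeping genes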
Outline: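 Differentiated human HepaRG cells in serum-free induction medium with 0.5% DMSO were exposed for 48 h to eight half-log concentrations, top 100 uM, in duplicate. NFKB1 mRNA measured by Fluidigm TaqMan qRT-PCR, normalised to ACTB, GAPDH and POLR2A; bidirectional fit versus DMSO.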

[10] = read-out: Protein phosphatase 2A (PPP2R4), PTPA (gene 5524); assay: LTEA_HepaRG_PPP2R4: Life Technologies and Expression Analysis (LTEA) Assay for Protein phosphatase 2A (PPP2R4) using HepaRG (AID 2283522)
Outline: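 Readout is PPP2R4 transcript level by microfluidic qRT-PCR after 48 h chemical treatment of human HepaRG liver cells. Concentrations spanned 100 uM downward in half-log steps; gain or loss of signal was fitted relative to DMSO.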

[11] = read-out: Phosphatase and tensin (PTEN), PTEN (gene 5728); assay: LTEA_HepaRG_PTEN: Life Technologies and Expression Analysis (LTEA) Assay for Phosphatase and tensin (PTEN) using HepaRG (AID 2283523)
Outline: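 HepaRG cells, 48 h after plating, exposed in duplicate for 48 h in serum-free induction medium to 8 half-log concentrations up to 100 uM (0.5% DMSO). PTEN mRNA by qRT-PCR, normalized to ACTB, GAPDH, POLR2A; bidirectional fit versus DMSO.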

[12] = read-out: solute carrier (SLC22A1), SLC22A1 (gene 6580); assay: LTEA_HepaRG_SLC22A1: Life Technologies and Expression Analysis (LTEA) Assay for solute carrier (SLC22A1) using HepaRG (AID 2283524)
Outline: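 Differentiated human HepaRG cells in serum-free induction medium, exposed 48 h in duplicate to 8-point half-log series from 100 µM top in 0.5% DMSO. SLC22A1 mRNA by TaqMan qRT-PCR normalized to ACTB, GAPDH, POLR2A; bidirectional fit versus DMSO.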

[13] = read-out: Pyruvate Dehydrogenase Kinase 4 (PDK4), PDK4 (gene 5166); assay: LTEA_HepaRG_PDK4: Life Technologies and Expression Analysis (LTEA) Assay for Pyruvate Dehydrogenase Kinase 4 (PDK4) using HepaRG (AID 2283525)
Outline: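 HepaRG cells plated 48 h, then switched to serum-free induction medium and exposed in duplicate for 48 h to 8 half-log concentrations from 100 uM in 0.5% DMSO. PDK4 mRNA measured by qRT-PCR, normalized to ACTB, GAPDH and POLR2A; bidirectional fit versus DMSO.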

[14] = read-out: NAD(P)H dehydrogenase [quinone] 1 (NQO1), NQO1 (gene 1728); assay: LTEA_HepaRG_NQO1: Life Technologies and Expression Analysis (LTEA) Assay for NAD(P)H dehydrogenase [quinone] 1 (NQO1) using HepaRG (AID 2283526)
Outline: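 HepaRG, 48 h post-plating → serum-free induction medium → test chemical 48 h (duplicate, 100 uM top, half-log x8, 0.5% DMSO) → RNA isolation → qRT-PCR, ACTB/GAPDH/POLR2A normalization; bidirectional curve fit vs DMSO baseline.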

[15] = read-out: Nuclear factor erythroid 2-related factor 2 (Homo sapiens) (UniProt Q16236); assay: LTEA_HepaRG_NFE2L2: Life Technologies and Expression Analysis (LTEA) Assay for Nuclear factor erythroid 2-related factor 2 (NFE2L2) Transcription Factor using HepaRG (AID 2283527);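 also: TaqMan qRT-PCR transcript level normalised to ACTB GAPDH and POLR2A housekeeping genes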
Outline: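 Differentiated human HepaRG cells, serum-free induction medium, exposed 48 h in duplicate to eight half-log concentrations up to 100 uM in 0.5% DMSO. NFE2L2 mRNA by Fluidigm TaqMan qRT-PCR, normalised to ACTB, GAPDH, POLR2A; bidirectional change versus DMSO.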

[16] = read-out: succinate dehydrogenase complex iron sulfur subunit B (SDHB), SDHB (gene 6390); assay: LTEA_HepaRG_SDHB: Life Technologies and Expression Analysis (LTEA) Assay for succinate dehydrogenase complex iron sulfur subunit B (SDHB) using HepaRG (AID 2283528)
Outline: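 HepaRG cells (~100,000/well, plated 48 h) exposed in duplicate for 48 h in serum-free induction medium to 8-point half-log series from 100 uM in 0.5% DMSO; mRNA by qRT-PCR normalised to ACTB, GAPDH, POLR2A; bidirectional fit versus DMSO.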

[17] = read-out: Signal transducer and activator of transcription 3 (Homo sapiens) (UniProt P40763); assay: LTEA_HepaRG_STAT3: Life Technologies and Expression Analysis (LTEA) Assay for Signal transducer and activator of transcription (STAT3) using HepaRG (AID 2283529)
Outline: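 Differentiated HepaRG cells, serum-free induction medium, dosed 48 h in duplicate, 8 half-log concentrations from 100 uM in 0.5% DMSO. STAT3 mRNA by qRT-PCR, normalised to ACTB, GAPDH, POLR2A; bidirectional fit versus DMSO.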

[18] = read-out: solute carrier (SLCO1B1), SLCO1B1 (gene 10599); assay: LTEA_HepaRG_SLCO1B1: Life Technologies and Expression Analysis (LTEA) Assay for solute carrier (SLCO1B1) using HepaRG (AID 2283530)
Outline: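 Differentiated human HepaRG cells, plated 48 h, switched to serum-free induction medium and exposed in duplicate for 48 h to 8 half-log concentrations (top 100 uM) in 0.5% DMSO. SLCO1B1 mRNA by TaqMan qRT-PCR, normalized to ACTB/GAPDH/POLR2A.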

[19] = read-out: Keratin 19 (KRT19), KRT19 (gene 3880); assay: LTEA_HepaRG_KRT19: Life Technologies and Expression Analysis (LTEA) Assay for Keratin 19 (KRT19) using HepaRG (AID 2283512)
Outline: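 Differentiated human HepaRG cells, plated 48 h, were exposed in duplicate for 48 h in serum-free induction medium to eight half-log concentrations up to 100 uM in 0.5% DMSO. KRT19 mRNA was quantified by qRT-PCR, normalized to ACTB, GAPDH and POLR2A, and fitted bidirectionally versus DMSO.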

Measured: AC50

Signal transducer and activator of transcription 3 (Homo sapiens), sequence (P40763 whole entry, looked up): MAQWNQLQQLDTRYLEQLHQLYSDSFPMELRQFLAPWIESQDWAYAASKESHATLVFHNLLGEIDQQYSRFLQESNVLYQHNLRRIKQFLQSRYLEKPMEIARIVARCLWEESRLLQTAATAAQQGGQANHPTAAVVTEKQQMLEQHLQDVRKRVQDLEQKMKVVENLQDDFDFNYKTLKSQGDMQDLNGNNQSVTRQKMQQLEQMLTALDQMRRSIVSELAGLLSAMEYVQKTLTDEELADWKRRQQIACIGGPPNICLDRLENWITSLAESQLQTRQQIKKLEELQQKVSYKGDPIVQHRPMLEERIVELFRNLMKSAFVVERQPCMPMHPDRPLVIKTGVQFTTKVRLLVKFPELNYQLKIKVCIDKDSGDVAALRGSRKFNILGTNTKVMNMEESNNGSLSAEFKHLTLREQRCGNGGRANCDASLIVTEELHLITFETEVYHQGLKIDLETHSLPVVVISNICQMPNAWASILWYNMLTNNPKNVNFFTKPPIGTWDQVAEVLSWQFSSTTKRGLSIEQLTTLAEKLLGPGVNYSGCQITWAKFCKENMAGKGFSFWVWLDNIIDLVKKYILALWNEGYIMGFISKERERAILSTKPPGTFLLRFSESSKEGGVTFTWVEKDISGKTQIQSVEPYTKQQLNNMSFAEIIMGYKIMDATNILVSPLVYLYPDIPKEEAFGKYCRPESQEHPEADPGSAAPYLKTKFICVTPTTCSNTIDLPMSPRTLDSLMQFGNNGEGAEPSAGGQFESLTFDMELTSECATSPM
Nuclear factor erythroid 2-related factor 2 (Homo sapiens), sequence (Q16236 whole entry, looked up): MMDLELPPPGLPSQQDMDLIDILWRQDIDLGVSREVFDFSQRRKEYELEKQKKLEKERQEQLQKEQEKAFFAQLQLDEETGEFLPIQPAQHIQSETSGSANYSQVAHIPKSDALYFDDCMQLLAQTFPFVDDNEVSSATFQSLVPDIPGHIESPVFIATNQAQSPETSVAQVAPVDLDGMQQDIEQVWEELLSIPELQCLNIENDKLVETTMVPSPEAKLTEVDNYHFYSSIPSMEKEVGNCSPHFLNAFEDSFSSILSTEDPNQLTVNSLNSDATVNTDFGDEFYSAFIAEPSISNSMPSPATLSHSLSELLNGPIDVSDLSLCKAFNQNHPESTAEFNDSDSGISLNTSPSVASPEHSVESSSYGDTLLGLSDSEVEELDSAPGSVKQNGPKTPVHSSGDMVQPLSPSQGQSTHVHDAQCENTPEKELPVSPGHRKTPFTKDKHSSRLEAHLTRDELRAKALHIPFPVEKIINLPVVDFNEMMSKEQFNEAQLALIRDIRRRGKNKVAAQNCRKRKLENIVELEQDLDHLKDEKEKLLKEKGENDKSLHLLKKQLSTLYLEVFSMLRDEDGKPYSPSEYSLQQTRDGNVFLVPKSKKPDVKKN
Nuclear factor NF-kappa-B p105 subunit (Homo sapiens), sequence (P19838 whole entry, looked up): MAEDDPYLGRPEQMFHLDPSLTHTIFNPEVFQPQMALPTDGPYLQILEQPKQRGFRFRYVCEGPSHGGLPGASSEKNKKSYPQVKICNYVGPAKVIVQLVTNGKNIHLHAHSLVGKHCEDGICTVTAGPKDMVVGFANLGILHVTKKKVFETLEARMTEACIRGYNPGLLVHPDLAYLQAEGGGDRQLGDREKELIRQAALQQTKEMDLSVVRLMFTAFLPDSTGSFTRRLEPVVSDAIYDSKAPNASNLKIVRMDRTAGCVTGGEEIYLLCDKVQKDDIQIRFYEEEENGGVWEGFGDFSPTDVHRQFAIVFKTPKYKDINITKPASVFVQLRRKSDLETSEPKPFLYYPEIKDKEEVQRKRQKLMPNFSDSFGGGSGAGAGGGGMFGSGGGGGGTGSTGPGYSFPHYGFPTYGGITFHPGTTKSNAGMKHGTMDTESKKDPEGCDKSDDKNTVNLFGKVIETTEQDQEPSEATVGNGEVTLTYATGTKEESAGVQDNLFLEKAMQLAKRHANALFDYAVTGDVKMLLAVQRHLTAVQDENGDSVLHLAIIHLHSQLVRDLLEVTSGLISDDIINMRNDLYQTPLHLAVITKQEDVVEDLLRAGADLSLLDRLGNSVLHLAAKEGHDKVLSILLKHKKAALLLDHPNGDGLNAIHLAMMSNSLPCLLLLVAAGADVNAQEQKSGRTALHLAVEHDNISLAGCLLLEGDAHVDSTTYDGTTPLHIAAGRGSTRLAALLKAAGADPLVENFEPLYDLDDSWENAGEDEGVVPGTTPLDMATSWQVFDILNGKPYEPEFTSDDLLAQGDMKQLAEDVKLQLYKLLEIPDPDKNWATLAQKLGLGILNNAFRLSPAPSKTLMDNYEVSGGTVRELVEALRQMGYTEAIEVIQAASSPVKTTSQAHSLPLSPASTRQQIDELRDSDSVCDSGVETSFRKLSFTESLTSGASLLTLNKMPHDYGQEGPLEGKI

Cc1cccc(C)c1O
not listed: [19]
inactive: all other assays above

Cc1ccc(C)c(O)c1C
not listed: MYC, MYC (gene 4609) | [11] | [15]
inactive: all other assays above

CCCCCCCCCCO
not listed: [11] | [19]
inactive: all other assays above

CC1(C)NC(=O)NC1=O
not listed: [11] | [15] | [19]
inactive: all other assays above

NC(=O)Cn1c(=O)cc(CCN2CCN(c3nccc4sccc34)CC2)c2ccc(F)cc21
active: [3] 50 µM | [4] 50 µM | [8] 50 µM
not listed: [19]
inactive: all other assays above

CCCCCCCCCCCCCCCC
not listed: MYC, MYC (gene 4609) | [9] | [11] | [15]
inactive: all other assays above

C=CCOC(=O)c1ccccc1C(=O)OCC=C
not listed: [15] | [19]
inactive: all other assays above

Cc1ccc2ncccc2c1
not listed: [15] | [19]
inactive: all other assays above
